Compounds with a hit are over-represented: about 12% of the library has one in this group of screens.
Sfp inh: qHTS Assay for Inhibitors of Bacillus subtilis Sfp phosphopantetheinyl transferase (PPTase). AID 1490, 2009. Potency, µM, inactives show largest response in the series, negative = inhibition, hits mostly inhibitors. 3.5% of 310,000 active. Biochemical Sfp PPTase activity, qHTS;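 further: the enzyme is Sfp with the accession as filed and its product quenches rhodamine fluorescence; 0% = enzyme reaction without inhibitor and -100% = no enzyme wells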
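After 15 min at room temperature with compound, 15 nM Sfp received 5 uM rhodamine-CoA plus 12.5 uM BHQ-2-ybbR (50 mM Hepes pH 7.6, 10 mM MgCl2). Rate came from the fluorescence difference over 30 min, ex 525/em 598 nm.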
BAZ2B inh: qHTS Assay for Inhibitors of BAZ2B; AlphaScreen BAZ2B-H3K14Ac peptide displacement; 4.4% of 360,000 active; Bromodomain adjacent to zinc finger domain protein 2B (Homo sapiens), Q9UIF8; Potency, µM (series often up to 114 µM), for inactives: top-dose activity change, negative = inhibition, hits mostly inhibitors; further: on the % scale 0 is the no-effect control and ±100 the full control effect; nearly all actives have a fitted effect of over 60% in size
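Complex of BAZ2B and biotin-H3K14Ac (50 nM apiece) forms over 30 min at RT, then faces library compounds up to 110 uM for another 30 min; AlphaScreen beads added, 20 min dark incubation, luminescence read.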
PLK1 PBD inh: qHTS for Inhibitors of PLK1-PDB (polo-like kinase 1 - polo-box domain): Primary Screen | Plk1 PBD binding of FITC phosphopeptide, fluorescence polarization | Potency, µM, for inactives: max response, negative = inhibition, usual class: inhibitors | 2.8% of 360,000 active; further: series mostly up to about 57 µM; on the % scale 0 is the no-effect control and ±100 the full control effect; nearly all actives have a fitted effect of over 65% in size
Target sequence (P53350 whole entry, looked up, the tested form may be a part): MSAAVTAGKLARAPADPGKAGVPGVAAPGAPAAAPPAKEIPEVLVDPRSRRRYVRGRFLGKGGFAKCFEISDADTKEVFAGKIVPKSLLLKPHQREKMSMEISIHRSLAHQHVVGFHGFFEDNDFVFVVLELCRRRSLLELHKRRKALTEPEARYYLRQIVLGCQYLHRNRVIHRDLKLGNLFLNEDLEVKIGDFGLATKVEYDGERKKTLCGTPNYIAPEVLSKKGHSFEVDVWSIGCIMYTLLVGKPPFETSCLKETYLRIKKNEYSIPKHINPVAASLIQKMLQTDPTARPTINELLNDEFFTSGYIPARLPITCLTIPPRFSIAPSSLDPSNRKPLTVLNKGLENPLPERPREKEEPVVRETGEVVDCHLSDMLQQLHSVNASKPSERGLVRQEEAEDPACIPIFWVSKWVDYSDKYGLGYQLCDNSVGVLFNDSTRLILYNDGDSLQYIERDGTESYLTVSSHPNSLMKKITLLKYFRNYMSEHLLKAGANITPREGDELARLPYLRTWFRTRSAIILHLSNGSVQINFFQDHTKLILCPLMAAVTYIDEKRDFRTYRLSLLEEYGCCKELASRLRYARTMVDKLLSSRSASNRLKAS
HP1b chromo inh: HTS for Inhibitors of HP1-beta Chromodomain Interactions with Methylated Histone Tails; AlphaScreen HP1-beta / biotin-H3K9me3 peptide binding; Potency, µM (top dose mostly 114 µM), for the others: top-dose activity change, negative = inhibition, most hits filed as inhibitors; 0.56% of 390,000 active; AID 540317, 2011; further: nearly all actives have a fitted effect of over 70% in size
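AlphaScreen: HP1-beta (50 nM) preformed 30 min with biotin-H3(1-18)K9me3 peptide (50 nM) in PBS pH 7.4, 0.01% Tween-20. Compound added for 30 min at RT, then streptavidin donor/nickel chelate acceptor beads (10 ug/mL) for 30 min.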
JMJD2A Tudor inh: qHTS Assay for Inhibitors of JMJD2A-Tudor Domain; Lysine-specific demethylase 4A (Homo sapiens), O75164; 4.4% of 390,000 active; AID 504339, 2011; Potency, µM (series often up to 114 µM), for the others: top-dose activity change, negative = inhibition, actives largely listed as inhibitors; AlphaScreen JMJD2A-Tudor / H3K4me3 peptide binding; further: on the % scale 0 is the no-effect control and ±100 the full control effect; nearly all actives have a fitted effect of over 50% in size
G9a block: qHTS Assay for Inhibitors of Histone Lysine Methyltransferase G9a | Histone-lysine N-methyltransferase EHMT2 (Homo sapiens), Q96KQ7 | G9a H3K9 monomethylation, AlphaScreen, 2 h | Potency, µM (titrated, usually from 102 µM), inactives show at the highest dose activity, negative = inhibition, most hits filed as inhibitors | 8.8% of 350,000 active | AID 504332, 2011; further: on the % scale 0 is the no-effect control and ±100 the full control effect; nearly all actives have a fitted effect of over 75% in size
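G9a (20 nM) was preincubated 15 min with compound, then reacted 2 h at room temperature with 500 nM biotin-H3K9 peptide and 20 µM SAM. Monomethyl-H3K9 detected by AlphaScreen using anti-H3K9me1 antibody.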
* = called active by the depositor; ? = inconclusive; / = no result given; [ ] = dose if it differs, or a comment. The call rests on the fitted dose curve; in most records, active means well fitted curve in the direction sought with a large enough effect; inconclusive means small, poorly fitted or top-dose-only effect, or another doubt; inactive means no such curve, though single readings can be large; an effect the other way counts as inactive or inconclusive. Potency means the concentration at half of the fitted maximal effect.

SMILES | Sfp inh | BAZ2B inh | PLK1 PBD inh | HP1b chromo inh | JMJD2A Tudor inh | G9a block
COc1ccc(C2=Nn3c(nnc3-c3ccc(OC)cc3OC)SC2)c(OC)c1 | 5% | / | / | / | -25% | /
O=C(/C=C\c1ccc(-c2cccc([N+](=O)[O-])c2)o1)N1CCOCC1 | 20µM* | ? | -6% | 3% | -31% | 32µM*
CCC1Oc2ccc(C)cc2N(CC(=O)NC2CCCCC2)C1=O (centres undefined) | 2% | 8% | 2% | -1% | -28% | 6%
Cn1c(=O)c2c(nc(N3CCOCC3)n2Cc2cccc(Br)c2)n(C)c1=O | / | -9% | / | 29% | 0% | 6%[59 µM]
CC1CCc2cc(F)ccc2N1C(=O)c1cccnc1 (centres undefined) | 0% | 3% | -11% | 65% | -13% | /
O=C(CSc1nnc(NC(=O)C2CC2)s1)NCc1ccccc1 | 11% | -2% | -7% | -5% | -12% | 11%
COc1ccc(-c2nn(-c3ccccc3)cc2/C=C2/SC(=S)N(CCC(=O)O)C2=O)cc1 | -7% | 18µM* | 21µM* | 35µM* | 20µM* | 40µM*
O=C(Nc1nnc(-c2ccc(Br)cc2)o1)c1cccc(N2C(=O)CCC2=O)c1 | / | 71µM* | -4% | 34% | -21% | -33%
O=C(CCCOc1ccccc1)NNC(=O)c1ccncc1 | / | / | -12% | -8% | -9% | /
CC(C)C[C@H](NC(=O)c1nc[nH]c1C(=O)N[C@@H](CCCCN)C(=O)OC(C)(C)C)C(=O)OC(C)(C)C | / | / | 7% | 32% | -35% | /
Cc1ccc(SC2=NS(=O)(=O)c3ccccc32)c(C)c1 | / | / | / | 1%[57 µM] | -11%[57.1 µM] | /
Cc1cccnc1NC(=O)CN1C(=O)COc2ccc(Cl)cc21 | 10% | 56µM* | 4% | 46% | 0% | 21%
Cc1ccc(C(=O)N2CCCCC2C(=O)O)cc1S(=O)(=O)N1CCCCC1 (centres undefined) | / | / | 5% | 39% | -8% | /
CN(C)c1ccc(C(=S)N2CCCCCC2)cc1 | 45µM* | ? | ? | -26% | ? | 8.9µM*
O=C(CSc1ncccn1)NC(=O)Nc1ccc2c(c1)OCCO2 | 5% | -16% | -2% | 46% | -1% | 45µM*
CCCCOc1ccc(CNC(=O)Cc2ccc(NC(=O)N3CCCCc4ccccc43)cc2)cc1 | / | -19% | / | 10% | 79µM* | -5%[59 µM]
O=[N+]([O-])/C(C(Cl)=C(Cl)Cl)=C(\Sc1ccccc1)N1CCCCC1 | -15% | ? | -27% | -10% | ? | 40µM*
CCOC(=O)c1c(O)c(Cl)c(C)[nH]c1=O | 19% | / | 27µM* | 5% | 79µM* | -10%
CN(C)c1ccc(S(=O)(=O)N2CCCCC2)cc1NC(=O)CCNC(=O)c1ccco1 | / | -4% | -15% | 30% | -11% | 12%[12.7 µM]
COc1cc(N2CCCC2)c(OC)cc1/C=C(/C#N)c1ccc(Br)cc1 | -11% | 13µM* | -4% | ? | 20µM* | 2.8µM*
C=CCNC(=O)Nc1cc(Cl)ccc1OC | 14% | 8% | 27µM* | -12% | -8% | 1%
CC(=NNC(=S)Nc1ccccc1)c1ccccn1 | / | / | -2% | / | / | /
O=C1CN(C(=O)CSc2nc3ccccc3n2CCc2ccccc2)c2ccccc2N1 | -17% | -34% | -6% | 22% | -1% | 10µM*
COC(=O)C1=C(C(=O)OC)[C@@H]2N(C)c3ccccc3[C@@]23C[C@@H](C(=O)OC)N(S(=O)(=O)c2c(C)noc2C)C3=N1 | -2% | / | / | / | / | /
O=Cc1nc(-c2ccccc2Cl)n2ccccc12 | 7% | -6% | -1% | 12% | -7% | 1%[59 µM]
SMILES | Sfp inh | BAZ2B inh | PLK1 PBD inh | HP1b chromo inh | JMJD2A Tudor inh | G9a block
CCc1ccc2occ(CC(=O)Nc3c(C(=O)c4ccc(C)cc4)oc4ccccc34)c2c1 | / | 5% | / | 52% | 11% | 19%[59 µM]
CCN1C(=O)/C(=C/c2ccc(C)s2)NC1=S | 7% | -34% | -7% | 26% | -26% | 13µM*
Cc1ccc(-n2c(-c3ccccc3)nsc2=NC#N)cc1 | / | / | / | -2%[57 µM] | -2%[57.1 µM] | /
COc1cccc(CNC(=O)COC(=O)c2ccc(N3CCCC3=O)cc2)c1 | / | / | -9% | / | / | /
O=C(Cc1cccc(NC(=O)C2CCN(S(=O)(=O)c3cccc([N+](=O)[O-])c3)CC2)c1)Nc1cccc(C(=O)N2CCCCC2)c1 | / | / | -8% | 17% | -24% | /
CC(C)(C)OC(=O)NCCCNc1ncnc2ccc(-c3ccc4c(c3)OCO4)cc12 | / | / | / | / | -25% | /
COc1cc(NS(=O)(=O)c2cc3[nH]c(=O)c(=O)[nH]c3cc2C)cc(OC)c1OC | -10% | ? | -14% | 67% | -27% | /
Cn1c(=O)c(-c2cccc(F)c2)nc2cncnc21 | 15% | / | / | / | / | 1%[0.501 µM]
CCC(=O)Nc1ccc(-c2nnc3c4ccccc4c(C)nn23)cc1 | / | -1% | / | 34% | 2% | 7%[59 µM]
Cc1ccc(N(CC(=O)NCc2ccc(F)cc2)S(=O)(=O)c2c(C)n[nH]c2C)cc1 | 10% | 21%[57.1 µM] | -7% | 63% | -18% | 12%
CCCN(C(=O)Cn1cnc2onc(-c3ccc(F)cc3)c2c1=O)c1cccc(Cl)c1 | / | 16%[57.1 µM] | / | 25% | -5% | -16%[59 µM]
CCN(CC)/C(Sc1ccccc1)=C(\C(Cl)=C(Cl)Cl)[N+](=O)[O-] | 3% | 50µM* | ? | -16% | -34% | ?
CC(CC(=O)Nc1ccccc1)NCCCN1CCCC1=O (centres undefined) | -20% | 50µM* | 3% | 79µM* | 0.71µM* | 8.9µM*
CCn1c(C)cc(/C=C2/NC(=O)N(CC(=O)Nc3cccc(C)c3)C2=O)c1C | 6% | -39% | -8% | -13% | -29% | 45µM*
CCOc1ccccc1NC(=O)NCc1ccc2c(c1)CCN2C(=O)c1ccccc1 | / | -16% | / | 1%[57 µM] | -24% | -3%[59 µM]
O=C(NC(=S)Nc1nc2c(s1)CSc1ccccc1-2)c1ccccc1 | 45µM* | ? | -15% | -18% | -31% | 3.5µM*
CCOc1ccc(N(CC)C(=O)COc2cc(=O)n(CC)c3ccccc23)cc1 | -2% | -13% | 27µM* | -16% | -33%[57.1 µM] | -25%[59 µM]
O=C(CCNS(=O)(=O)c1ccc2c(c1)CCN2C(=O)C1CC1)N1CCN(c2ccc(F)cc2)CC1 | / | -8% | / | 5%[57 µM] | 45µM* | 6%[59 µM]
CCC(=O)Nc1ccc(N2CCN(Cc3ccccc3)CC2)cc1 | 12% | -6% | -20% | 26% | -16%[11.4 µM] | 50µM*
Cc1c(C(=O)Nc2ccncc2)sc2nc(-c3ccccc3)cn12 | -2% | ? | -8% | 30% | ? | ?
CCCN(N=Nc1cccc([N+](=O)[O-])c1)c1cccc([N+](=O)[O-])c1 | 5% | ? | -21% | -25% | ? | 32µM*
O=C(CSc1ccc2nnc(-c3cccnc3)n2n1)NCc1ccc2c(c1)OCO2 | ? | -6% | -23% | 33% | 56µM* | ?
CCOc1cccc(Nc2nn(-c3ccc(OC(F)(F)F)cc3)nc2C(C)=O)c1 | / | 1% | / | 39% | -8% | 7%[59 µM]
CC(C)[C@H](N)C(=O)N[C@@H](CCC(N)=O)C(=O)NCC(=O)N[C@@H](CCC(=O)O)C(=O)N[C@@H](CCC(=O)O)C(=O)N[C@@H](CO)C(=O)N[C@@H](CC(N)=O)C(=O)N[C@@H](CC(=O)O)C(=O)N[C@@H](CCCCN)C(=O)O | -1% | / | / | / | / | /

Bioassay records from PubChem.
